# Laboratory results: PubChem BioAssay AID1626 (SRMLSC, 2009)
# Where “and” joins values, the source holds several entries; their conditions need not be identical. Identical values can stand only once. In all, about 220,000 compounds went through this assay and about 2,000 (0.91%) were called active. Another 2% or so got no clear call; they are omitted. The list is a sample of the results. Results with a measured potency or affinity are listed apart. Values without a mark were called inactive. Rule as the data show it: inconclusive = inhibition above about 80% without an active follow-up result; inactive = below that; test concentration not stated here.
# Assay: M. tuberculosis H37Rv growth inhibitors, H37Rv strain (AID 1626);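 also: bacteria incubated seven days before Alamar blue readout; 0% = bacteria only wells and 100% = bacteria with antibiotic wells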
# Conditions: stronger effect = higher value, concentration not given here
row,Structure (SMILES),inhibition
1,CCOC(=O)c1c(CS(=O)(=O)c2ccccc2)n(C)c2cc(Br)c(O)c(CN(C)C)c12,-0.08%
2,COc1cccc(N=Nc2c(N)[nH]n3c(=O)cc(-c4ccccc4)nc23)c1,70.2%
3,CCC(Oc1ccccc1)C(=O)N1CCN(c2ccccn2)CC1 (configuration not stated),0.51%
4,O=C(Nc1ccc(-c2nnn(CC(=O)N3CCN(C(=O)c4ccco4)CC3)n2)cc1)c1ccccc1F,-1.57%
5,O=C(O)/C=C/C(=O)NC1CC1,-1.35%
6,O=C1OC(/C(=C\Nc2ccc(F)cc2F)[N+](=O)[O-])c2ccccc21 (configuration not stated),6.38%
7,Cc1ccc(N/C=C(\C2OC(=O)c3ccccc32)[N+](=O)[O-])c(C)c1 (configuration not stated),0.81%
8,O=C(c1cccc([N+](=O)[O-])c1)N1CCN(c2cccc(Cl)c2)CC1,2.48%
9,O=C(c1ccc([N+](=O)[O-])s1)N1CCN(c2ccccc2)CC1,2.71%
10,COc1ccc(C2Nc3ccccc3C(=O)N2c2ccccc2)cc1COc1ccccn1 (configuration not stated),6.87%
11,CCN(CC)CCNS(=O)(=O)c1ccc(C(=O)NN)cc1,2.36%
12,Cc1cccc(C)c1OCc1nnc2c3cnn(C)c3ncn12,-9.69%
13,COC(=O)c1c(C)oc(C)c1S(=O)(=O)N(C)C1CCCCC1,-4.71%
14,C(=Nc1ccc(Nc2ccccc2)cc1)c1ccc2ccccc2c1,51.2%
15,O=[N+]([O-])c1ccc(N=Cc2ccc(Br)c([N+](=O)[O-])c2)cc1,8.65%
16,COc1ccc(C(=O)CN2C3=NCCCN3c3ccccc32)cc1OC,-2.22%
17,CCc1c(C(=O)N/N=C/c2ccsc2)csc1C,-6.79%
18,CCc1ccc(C(=O)NC(C(=O)O)C(C)C)cc1 (configuration not stated),-19.3%
19,COc1ccc(NC(=O)CCSc2ccc3ccccc3n2)cc1,70.9%
20,COc1cccc(NC(=O)CCSc2ccc3ccccc3n2)c1,28.7%
21,Cc1cc(C)n2nc(N)c(N=Nc3cccc(Cl)c3)c2n1,79.8%
22,CC(=O)c1ccc(-c2ccc(/C=C(/Sc3n[nH]c(C)n3)C(=O)O)o2)cc1,6.55%
23,Cc1nc(S/C(=C/c2ccc(-c3ccc(C(=O)O)cc3)o2)C(=O)O)n[nH]1,-17.2%
24,O=c1oc2ccccc2c(N2CCCCC2)c1CN1CCCCC1,1.71%
25,COc1ccc(OC(=O)c2cc3ccccc3o2)cc1,0.38%

row,Structure (SMILES),inhibition
1,COc1ccc(OC)c(NC(=O)c2cc3ccccc3o2)c1,7.13%
2,O=C1CCCC2=C1C(c1ccncc1)c1c(nc(SCc3ccccc3Cl)[nH]c1=O)N2 (configuration not stated),11.3%
3,CC[C@@H](C)C(NC(=O)OC(C)(C)C)c1cn([C@@H](CCC(=O)OC(C)(C)C)C(=O)N2CCN(C(=O)OC(C)(C)C)CC2)nn1 (some centres not stated),-1.45%
4,O=C(c1ccc(COc2c(F)c(F)c(F)c(F)c2F)o1)N1CCN(Cc2ccc3c(c2)OCO3)CC1,-9.41%
5,O=C(c1ccc(COc2ccccc2Cl)o1)N1CCN(Cc2ccc3c(c2)OCO3)CC1,-0.88% and 13.3%
6,OCCC1CN(Cc2cccc(-n3cccn3)c2)CCN1Cc1ccccc1 (configuration not stated),-1.74%
7,CC(CCc1ccccc1)NC(=O)CSc1nc(N)cc(N)n1 (configuration not stated),-5.33%
8,COc1cccc(C2(O)CCN(Cc3ccncc3)CC2)c1,-10.2%
9,COc1cc2c(C(=O)O)c(C)n(C)c2cc1Br,-0.16%
10,Cc1cnc(C(=O)NCc2ccc(Cl)cc2Cl)cn1,-2.88%
11,C#CCSc1nc(C)cc(C(=O)OCC)c1C#N,-3.19%
12,CCOC(=O)c1cc(C)nc(SC)c1C#N,2.58%
13,NC1=NC(c2ccccc2)=NC1(NC(=O)c1ccccc1)C(Cl)Cl (configuration not stated),-0.7%
14,COC(=O)c1ccc(OCC(O)CN(CCO)CC(O)Cn2ccc3ccccc32)cc1 (configuration not stated),4.35%
15,COc1ccc(OCC(O)CN(CCO)CC(O)Cn2ccc3ccccc32)cc1 (configuration not stated),3.01%
16,Cc1ccsc1C(=O)C1CCCN(Cc2cc(F)ccc2-n2cccn2)C1 (configuration not stated),10.8%
17,CCN1CCN(C(=O)c2ccc(-c3nc4ccccc4s3)s2)CC1,0.41%
18,Cc1noc(C)c1COC(=O)c1ccc(-c2nc3ccccc3s2)s1,-10.8%
19,COCCNC(=O)COC(=O)CSCc1nc2ccccc2s1,-1.53%
20,O=C(NC1CC1)c1ccc(-c2nc3ccccc3s2)s1,46.3%
21,O=S(=O)(NC1CCCCC1)c1ccc(Br)cc1,3.07%
22,Cc1occc(=O)c1OCc1c(F)cccc1Cl,1.78%
23,CC(C)CNC(=O)COc1ccc(Sc2ccc(OCC(=O)NCC(C)C)cc2)cc1,4.46%
24,CCc1nnc(NC(=O)CCC(=O)NCc2ccc(OC)cc2)s1,-3.41%
25,O=C(O)c1cccc(Cn2c(Cl)c(/C=N/NC(=O)c3cccc(O)c3)sc2=O)c1,-13.5%

row,Structure (SMILES),inhibition
1,Cc1ccc(NC(=O)CCC(=O)c2cccs2)c(O)c1,-1.47%
2,CCOC(=O)c1cc(-c2ccccc2)nc2ccc(C)cc12,29.4%
3,Cc1ccc2nc(-c3ccncc3)cc(-c3ccccc3)c2c1,9.15%
4,CCS(=O)(=O)Nc1cccc(-c2ccc3nnc(C)n3n2)c1,-7.2%
5,Cc1ccc2nc(-c3ccc(NS(C)(=O)=O)cc3)cc(-c3ccccc3)c2c1,64.5%
6,COC(=O)[C@@H]1CCCN1C(=O)CCc1nnc(C2CCCCC2)o1,3.78%
7,COc1ccc(NC(=O)O/N=C2/CCCc3ccc(OC)cc32)cc1,-0.42%
8,O=S(=O)(Cc1cc(N2CCOCC2)nc(-c2ccccn2)n1)c1ccccc1,2.59%
9,Cc1nc(CSc2ccc(Cl)cc2)cc(N2CCOCC2)n1,-2.98%
10,O=C(Nc1ccc2c(c1)OCO2)c1ccc(S(=O)(=O)N2CCCC2)cc1,-0.32%
11,CCOc1ccc(NC(=O)c2ccc(CNc3c(N4CCCC4)c(=O)c3=O)cc2)cc1,67.9%
12,CCOc1cc(/C=C/c2ccc3cccc([N+](=O)[O-])c3n2)cc(Cl)c1O,0.72%
13,Nc1nccc(/C=C/c2c(F)cccc2Cl)n1,0.04%
14,CC(=O)Oc1c(Cl)cc(Cl)cc1/C=C/c1ccc2ccccc2n1,21.1%
15,Fc1cccc(F)c1/C=C/c1ccc2ccccc2n1,7.53%
16,Clc1ccccc1OCc1nn[nH]n1,-3.82%
17,Cn1cc2cccc([N+](=O)[O-])c2n1,-0.35%
18,O=C(/C=C/c1ccco1)Nc1ccc2c(c1)OCO2,2.3%
19,Nc1nc(N2CCN(c3ccc(Cl)cc3)CC2)n[nH]1,6.82%
20,CCCCc1ncc(CN2CCCC(C(=O)c3ccc(SC)cc3)C2)[nH]1 (configuration not stated),1.38%
21,CSc1ccc(C(=O)C2CCCN(Cc3ccn[nH]3)C2)cc1 (configuration not stated),2.84%
22,CCOC(=O)c1cc(-c2ccco2)nc2c1c(C)nn2-c1cccc(Cl)c1,-0.03%
23,O=C(NCC1CCCCC1)c1cc([N+](=O)[O-])ccc1N1CCOCC1,6.09%
24,CC(NC(=O)c1ccc(F)cc1)c1ccc2c(c1)CCCC2 (configuration not stated),1.58%
25,CC(NC(=O)c1ccccc1Br)c1ccc2c(c1)CCCC2 (configuration not stated),6.54%

row,Structure (SMILES),inhibition
1,CCC(Sc1ncnc2c1nnn2-c1ccc(F)cc1)C(=O)OC (configuration not stated),66.9%
2,CCOC(=O)C(CC)Sc1ncnc2c1nnn2-c1ccc(F)cc1 (configuration not stated),10.4%
3,Cc1cc(C)cc(NC(=O)NCc2c(-c3ccccc3)noc2C)c1,1.42%
4,CCOc1ccc(NC(=O)C(CC)NC(=O)c2ccccc2CO)cc1 (configuration not stated),3.2%
5,CCOc1ccc(NC(=O)c2ccccc2O)cc1,6.33%
6,CN(C)/C=N/c1cc(=O)n(Cc2ccccc2)c(=O)n1C,-11.1%
7,O=c1oc2ccccc2cc1-c1nc2ccccc2o1,8.96%
8,O=c1oc2ccc3ccccc3c2cc1-c1nnc(-c2ccccc2)o1,77.2%
9,COc1ccc(-c2nnc(-c3cc4c(ccc5ccccc54)oc3=O)o2)cc1,-4.32%
10,COc1ccc2oc(=O)c(-c3nc4ccccc4o3)cc2c1,2.35%
11,C=CCn1c(-c2ccccc2)nc2nc3ccccc3nc21,5.61%
12,CNC(=O)CSc1nnc(-c2ccncc2)n1Cc1ccccc1,-4.15%
13,CCOC(=O)CSC1=N/C(=C\c2cc(OC)c(OC)c(OC)c2)C(=O)N1C,0.23%
14,CCC1Oc2ccc(C)cc2N(Cc2cccc(C)c2)C1=O (configuration not stated),17.5%
15,CN(Cc1ncc[nH]1)C(=O)c1cc(COc2c(F)cccc2F)on1,0.91%
16,O=C(/C=C/c1ccccc1[N+](=O)[O-])N1CCCCC1,3.44%
17,Cc1ccc(/C=C/C(=O)N2CC(C)CC(C)C2)o1 (configuration not stated),15.8%
18,O=C(/C=C/c1cccs1)N1CCCCC1,12.9%
19,CC1CN(C(=O)/C=C/c2ccc([N+](=O)[O-])s2)CC(C)O1 (configuration not stated),6.46%
20,CCc1nc2ccccc2n1Cc1ccc(F)cc1,3.76%
21,CCOC(=O)N1CCC(NC(=O)Cn2cc3c(n2)CCCC3)CC1,-5.16%
22,Cc1ccccc1C(C(=O)NC1CCCCC1)N(C(=O)CNC(=O)c1ccco1)c1cccnc1 (configuration not stated),2.42%
